Potency data for 43 compounds are collected here from PubChem BioAssay AID1508622 (National Center for Advancing Translational Sciences (NCATS), 2021).

SMILES strings stand for the structures. Active and inactive are the calls of the source. Where a call stands in place of a potency, no number is given. The call rests on the fitted dose curve; in most records, active means well fitted activation curve with a large enough effect; inconclusive means small, poorly fitted or top-dose-only effect; inactive means no such curve, though single readings can be large or run the other way.

A short description of this assay: Confirmatory qHTS for Identification of Small Molecule Activators of Huntingtin-Antisense Promoter Activity. The settings on record: HEK293 HTT-AS promoter firefly luciferase reporter, 24 h; series mostly up to 57.5 µM. The essentials: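 HEK293 luciferase reporter cells, 2,500/well, cultured 24 h, then exposed to compounds at up to 57.5 uM final for 24 h at 37C. Firefly luciferase luminescence read; normalized to vehicle (0%) and zero RLU (-100%).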
For orientation: Quantitative high-throughput screening tests each substance at several concentrations.

As to `COc1ccc(CCNC(=O)c2c(C)nn(-c3ccc(F)cc3)c2-n2cccc2)cc1OC`, the Potency entry is “inactive”.
For the compound `CCc1c(C)sc2c1CCN(Cc1ccc(F)cc1)C2c1ccccc1` (stereo not drawn), the Potency entry was “inactive”.
The result for `Cc1ccc(Cn2cc(/C=C(/C#N)C(=O)Nc3cccc(Cl)c3)c3ccccc32)cc1` reads “inactive”; that for `COc1ccc(NC(=O)Cn2nc(C(F)(F)F)c3c2CCCC3)cc1OC`, “inactive”; that for `CCCNc1nc(NCc2ccccc2OC)c2cnn(C)c2n1`, “inactive”.
In the case of `CCOC(=O)C1CCC(CN(Cc2ccc(Cl)cc2)S(=O)(=O)c2cc(Cl)cc(Cl)c2)CC1` (stereo not drawn) it was “inactive”; in that of `COC[C@H](NC(=O)c1cnc(C)s1)C(=O)N[C@@H](COC)C(=O)N[C@@H](Cc1ccccc1)C(=O)[C@@]1(C)CO1`, “inactive”; in that of `COc1cccc(CNC(=O)Cn2c(=O)oc3cc(S(=O)(=O)N4CCC(C)CC4)ccc32)c1`, “inactive”.
In the case of `CCc1ccc(CN(Cc2ccco2)C(=O)COc2ccccc2Cl)cc1` it was “inactive”; in that of `Cn1cnc(S(=O)(=O)N2CCC(C(=O)Nc3ccc(OC(F)(F)F)cc3)CC2)c1`, “inactive”; in that of `Cc1cccc(NC(=O)Cn2c(=O)oc3cc(S(=O)(=O)N4CCCCCC4)ccc32)c1`, “inactive”.
As for `Cc1cccc(Nc2nc(Nc3cccc(C)c3)nc(N3CCOCC3)n2)c1`, the Potency result was “inactive”.
In the case of `Cc1ccc(CSc2ncc(Cl)c(C(=O)NCCc3ccc(S(N)(=O)=O)cc3)n2)cc1` it was “inactive”; in that of `COc1ccc(CCNc2ncnc3onc(C)c23)c(OC)c1`, “inactive”.
With `COc1ccccc1NC(=O)CSc1nnc2c(n1)[nH]c1ccccc12`, the Potency result is “inactive”.
The result for `Cc1ccc2nc(CSc3nnc(NC(=O)COc4ccccc4)s3)cc(=O)n2c1` reads “inactive”.
The result for `Cc1ccc(Cl)cc1N1CCN(C(=O)c2cccn2-c2nnc(N3CCCCC3)s2)CC1` reads “inactive”; that for `COc1ccccc1N=c1scc(-c2ccc(S(=O)(=O)N3CCCC3)cc2)n1C`, “inactive”; that for `CCOc1ccc(S(=O)(=O)NCCc2sc3nc(-c4ccc(F)cc4)nn3c2C)cc1`, “inactive”.
In the case of `Cc1ccc(Cl)cc1N1CCN(C(=O)CCS(=O)(=O)c2ccc3c(c2)oc(=O)n3C)CC1`, the Potency result was “inactive”.
`Cc1ccc(NCc2cccn2-c2nnc(N3CCC(C(=O)NC(C)C)CC3)s2)cc1`: the Potency result was “inactive”.
With `Cc1ccc(-c2onc(C)c2C)cc1S(=O)(=O)N1CCC(C)CC1`, the Potency entry was “inactive”.
In the case of `CCOc1ccccc1C(=O)Nc1ccc(-n2nncc2-c2ccccc2)cc1` it was “inactive”.
In the case of `CCc1ccc(CNC(=O)c2ccc3nc(SCc4ccc(F)cc4)n(C)c3c2)cc1` it was “inactive”.
The result for `Cc1ccc(-c2nc(S(=O)(=O)c3ccccc3)c(SCC(=O)NC3CCCCC3)o2)cc1` reads “inactive”; that for `CCCOCc1cc(CN2CCN(c3cccc(Cl)c3)CC2)c(O)c2ncccc12`, “inactive”.
As for `COc1cccc(OCc2nc3ccccc3n2CCOc2ccccc2)c1`, the Potency result was “inactive”.
In the case of `CCc1ccc(OCC2c3cc(OC)c(OC)cc3CCN2C(=O)COc2ccccc2)cc1` (stereo not drawn) it was “inactive”; in that of `CC(C)C[C@@H](C=O)NC(=O)[C@H](CC(C)C)NC(=O)[C@H](CC(C)C)NC(=O)OCc1ccccc1`, “inactive”; in that of `Cc1ccc2onc(CC(=O)N3CCN(c4cc(Cl)ccc4C)CC3)c2c1`, “inactive”.
Turning to `CCc1ccc(CNC(=O)Cn2ccc3cc(S(=O)(=O)N4CCCCCC4)ccc32)cc1`, the Potency result is “inactive”.
The result for `COc1ccc(NC(=O)c2cc(S(=O)(=O)NCCC3=CCCCC3)ccc2F)cc1` reads “inactive”.
Consider `CC=C1NC(=O)[C@H]2CSSCCC=C[C@H](CC(=O)N[C@H](C(C)C)C(=O)N2)OC(=O)[C@H](C(C)C)NC1=O`, for which the Potency entry was “inactive”.
In the case of `O=C(C=Cc1ccc(O)cc1)c1ccc(O)cc1O` it was “inactive”; in that of `CCOC(=O)Cc1ccc(NC(=O)N(Cc2ccc(CC)cc2)Cc2cn[nH]c2-c2ccc(OC)cc2)cc1`, “inactive”.
In the case of `CCS(=O)(=O)NCCc1sc2nc(-c3ccc(OC)cc3)nn2c1C` it was “inactive”.
`COc1ccc(-c2nc(CSCC(=O)N3CCN(c4cc(Cl)ccc4C)CC3)c(C)o2)cc1`: the Potency entry is “inactive”.
In the case of `O=S(=O)(Nc1ccc(OC(F)(F)F)cc1)c1ccc(N2CCCCS2(=O)=O)cc1` it was “inactive”; in that of `COc1ccc(Cl)cc1Nc1sc(C(=O)c2ccccc2)c(N)c1C(=O)Nc1ccccc1`, “inactive”; in that of `Cc1ccc(S(=O)(=O)C(CNC(=O)C(=O)NCCc2ccc(F)cc2)c2cccs2)cc1` (stereo not drawn), “inactive”.
In the case of `O=C(Nc1ccc(Br)cc1)c1ccc(F)c(S(=O)(=O)NC2CCCCCC2)c1` it was “inactive”; in that of `COc1cc(NC(=O)Cn2nc(C(F)(F)F)c3c2CCC3)cc(OC)c1OC`, “inactive”.
The result for `Cc1nnc(N2CCN(c3cccc(C(F)(F)F)c3)CC2)c2c1nnn2Cc1ccccc1` reads “inactive”.
